From PubChem BioAssay
Mm-Cpn inhibitor: Inhibitors of TCP-1 ring complex (TRiC) of Methanococcus maripaludis (MmCpn): qHTS; Chaperonin Mm-Cpn (Methanococcus maripaludis); purified Mm-Cpn ATPase, ADP Transcreener TR-FRET; Potency, µM (top dose mostly 76.9 µM), most hits filed as inhibitors; 0.031% of 330,000 active; further: nearly all actives have a fitted effect of over 80% in size
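TR-FRET (320 nm excitation; 590 and 665 nm emission) reports ADP made from 10 uM ATP by 25 nM enzyme; compounds were preincubated 10 min, reaction run 30 min, both at 37°C.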
VDR inhibitor: Inhibitors of the vitamin D receptor (VDR): qHTS; Vitamin D3 receptor (Homo sapiens), P11473; VDR-SRC2-3 peptide fluorescence polarization, 2 h; Potency, µM, usual class: inhibitors; 0.93% of 400,000 active; AID 504847, 2011
Target sequence (P11473 whole entry, looked up): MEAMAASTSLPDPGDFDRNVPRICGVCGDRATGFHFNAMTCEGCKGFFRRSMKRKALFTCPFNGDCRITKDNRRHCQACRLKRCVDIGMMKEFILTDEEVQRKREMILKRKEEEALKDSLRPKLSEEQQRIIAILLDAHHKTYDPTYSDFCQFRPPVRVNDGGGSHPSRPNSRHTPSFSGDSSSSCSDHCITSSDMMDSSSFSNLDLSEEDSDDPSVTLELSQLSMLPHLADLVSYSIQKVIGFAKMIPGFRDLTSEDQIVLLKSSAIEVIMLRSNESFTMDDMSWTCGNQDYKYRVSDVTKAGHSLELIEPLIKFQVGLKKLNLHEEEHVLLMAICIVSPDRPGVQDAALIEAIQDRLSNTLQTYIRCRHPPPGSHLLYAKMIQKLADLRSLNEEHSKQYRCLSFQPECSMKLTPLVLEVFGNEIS
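VDR–SRC2-3 interaction, FP format. Cmpds 23 nl via pintool, brief spin, 2 h ambient incubation.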
Sfp PPTase inh: qHTS Assay for Inhibitors of Bacillus subtilis Sfp phosphopantetheinyl transferase (PPTase). 4'-phosphopantetheinyl transferase ffp (Bacillus subtilis), Q9F4F7. Biochemical Sfp PPTase activity, qHTS. Potency, µM, actives largely listed as inhibitors. 3.5% of 310,000 active. AID 1490, 2009;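 further: the enzyme is Sfp with the accession as filed and its product quenches rhodamine fluorescence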
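After 15 min at room temperature with compound, 15 nM Sfp received 5 uM rhodamine-CoA plus 12.5 uM BHQ-2-ybbR (50 mM Hepes pH 7.6, 10 mM MgCl2). Rate came from the fluorescence difference over 30 min, ex 525/em 598 nm.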
CCT modulator: High-Throughput Screening for Modulators of Cytosolic Chaperonin Activity; activity change, % (test concentration not listed), hits read low; AID 651819, 2012; 0.3% of 360,000 active; purified chaperonin ATPase assay, HTRF ADP detection, 30 min; in the data active means activity change below about -30%
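TRiC (40 or 20 nM final, by batch activity) in 30 mM Tris pH 7.4, 100 mM KCl, 5 mM MgCl2, 1 mM DTT was treated with compound at 76 uM single dose, then 10 uM ATP, 30 min at 37 °C. ADP was read by HTRF Transcreener.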
G9a inh: qHTS Assay for Inhibitors of Histone Lysine Methyltransferase G9a; G9a H3K9 monomethylation, AlphaScreen, 2 h; AID 504332, 2011; Potency, µM (highest dose often 102 µM), actives largely listed as inhibitors; 8.8% of 350,000 active; further: nearly all actives have a fitted effect of over 75% in size
Target sequence (Q96KQ7 913-1193 limits assumed): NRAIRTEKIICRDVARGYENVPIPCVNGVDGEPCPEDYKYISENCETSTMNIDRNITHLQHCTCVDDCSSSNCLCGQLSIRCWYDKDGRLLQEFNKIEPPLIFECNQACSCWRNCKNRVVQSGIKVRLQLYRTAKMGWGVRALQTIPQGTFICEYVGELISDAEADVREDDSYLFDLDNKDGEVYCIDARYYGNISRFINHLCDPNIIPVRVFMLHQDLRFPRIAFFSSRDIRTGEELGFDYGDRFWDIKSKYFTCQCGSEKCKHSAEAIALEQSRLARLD
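Using a bead-based AlphaScreen, monomethylated H3K9 product from 2 h room-temperature reactions (G9a 20 nM, peptide 500 nM, SAM 20 uM) was detected with 0.5 ug/mL rabbit anti-H3K9me1 antibody.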
PLK1 PBD inh: qHTS for Inhibitors of PLK1-PDB (polo-like kinase 1 - polo-box domain): Primary Screen | Serine/threonine-protein kinase PLK1 (Homo sapiens), P53350 | Plk1 PBD binding of FITC phosphopeptide, fluorescence polarization | Potency, µM, actives largely listed as inhibitors | 2.8% of 360,000 active | AID 720504, 2013; further: series mostly up to about 57 µM; nearly all actives have a fitted effect of over 65% in size
A number is an active result; - = inactive; ? = inconclusive; . = no result shown; [ ] = remark or other dose. The list is not random: actives were taken first. Their share in the collection is about 10%. Unless noted, the call rests on the fitted dose curve; in most records, active means well fitted curve in the direction sought with a large enough effect; inconclusive means small, poorly fitted or top-dose-only effect, or another doubt; inactive means no such curve, though single readings can be large; an effect the other way counts as inactive or inconclusive.

SMILES | Mm-Cpn inhibitor | VDR inhibitor | Sfp PPTase inh | CCT modulator | G9a inh | PLK1 PBD inh
O=C(Nc1cc(Cl)cc(Cl)c1)c1ccc(F)c(S(=O)(=O)N2CCCCCC2)c1 | . | - | . | . | - | .
CC(=O)C1=C(O)C(=O)N(CCc2c[nH]c3ccccc23)C1c1ccc(C)cc1 (stereo not drawn) | - | - | - | - | 45µM | -
CC(C)C1NC(=O)[C@H](CCCCN)NC(=O)[C@@H](Cc2c[nH]c3ccccc23)NC(=O)[C@H](Cc2ccc(O)cc2)NC(=O)[C@H](C)N(C)C(=O)[C@H](Cc2ccccc2)NC1=O (stereo partly drawn) | . | . | . | . | -[12.7 µM] | .
CC1NC(=O)NC1CCCCC(=O)O (stereo not drawn) | - | - | - | - | - | 10.6µM
COc1ccc(CCNc2oc(COc3ccccc3F)nc2C#N)cc1OC | - | - | - | - | 44.7µM | 26.7µM
CCN1CCN(S(=O)(=O)c2ccc(Cl)c(C(=O)Nc3ccccc3N3CCCCC3)c2)CC1 | - | - | . | - | 39.8µM | -
N#Cc1nc(COc2ccccc2F)oc1NCCCn1ccnc1 | - | - | - | - | 32µM | -
Cc1cccc(N2CCN(C(=O)c3c(C)oc4ncnc(N5CCOCC5)c34)CC2)c1C | . | - | . | . | - | .
O=C(CN1C(=O)/C(=C2/SC(=S)N(CCS(=O)(=O)O)C2=O)c2ccccc21)Nc1cccc(Br)c1 | - | ? | . | - | . | 26.7µM
COc1ccc(Nc2oc(COc3ccccc3OC)nc2C#N)cc1 | - | - | - | - | ? | ?
COc1ccccc1N1CCN(C(=O)CN(c2ccc(C)c(C)c2)S(C)(=O)=O)CC1 | - | - | - | - | -[12.7 µM] | -
Cc1ccc(CN2CCC(C(=O)NCCC(C)C)CC2)o1 | - | - | - | - | 32µM | -
O=c1c2sc3ccccc3c2n(Cc2cccc(Cl)c2)c(=O)n1Cc1ccccc1 | . | - | . | . | - | .
Cc1cc(CN(C)C(=O)c2ccc3nc(Cc4ccccc4F)oc3c2)n[nH]1 | - | - | - | - | - | -
CCCCOc1ccccc1C1NC(=O)NC(C)=C1C(=O)OCc1ccco1 (stereo not drawn) | - | - | - | - | 22.4µM | -
CC1=NN(c2ccc(Cl)cc2)C(=O)C1 | - | ? | - | - | - | -
COc1ccc(-n2c(-c3ccc(F)cc3)cn3c4c(=O)n(C)c(=O)n(C)c4nc23)cc1 | . | - | . | . | - | .
CCc1ccc2oc(-c3cccc(NC(=O)c4ccc(N5CCC(C)CC5)c([N+](=O)[O-])c4)c3)nc2c1 | . | - | . | . | - | .
CCN(CC)CCN(C(=O)c1ccc2c(c1)CCCC2)c1nc2ccc(OC)cc2s1 | - | - | 79µM | - | 45µM | -
Cc1ccccc1OC(=O)n1c(=S)oc2cc(Cl)ccc21 | - | - | - | - | 1.12µM | 13.4µM
Cn1cnc(C(=O)N2CCc3ccccc3C2)c1C(=O)N1CCc2ccccc2C1 | - | - | . | - | . | 21µM
Nc1cc(-c2ccc(Cl)cc2)nn1S(=O)(=O)c1cccc2nsnc12 | - | - | - | - | 40µM | -
Cc1ccc(O)c(NC(=O)/C=C/C(=O)O)c1 | - | - | ? | - | ? | -
COc1ccc(CN2CCN(Cc3c[nH]c4ccccc34)CC2)cc1OC | . | . | . | - | . | -
Cc1ccccc1OCC(=O)Nc1ccc(-c2nc3ccccc3o2)cc1 | . | - | . | . | - | .
SMILES | Mm-Cpn inhibitor | VDR inhibitor | Sfp PPTase inh | CCT modulator | G9a inh | PLK1 PBD inh
CN(C)c1ccc(CN2CCCCCC2)cc1 | - | - | - | - | ? | -
Cc1nn(CC(=O)N2CCc3ccccc3C2)c(C)c1Cl | - | - | - | -80 | . | -
CCN(CC)c1ccc(/C=N/NS(=O)(=O)c2cccc([N+](=O)[O-])c2)cc1 | - | - | ? | - | 11µM | ?
COc1ccc(C(=O)C(C)OC(=O)CCN2C(=O)C3CC=CCC3C2=O)cc1 (stereo not drawn) | - | - | . | - | 7.94µM | -
Cc1cccc(NC(=S)NC(NC(=O)c2ccco2)C(Cl)(Cl)Cl)c1 (stereo not drawn) | - | - | - | - | 14.1µM | -
N/C(=N\OC(=O)c1ccccc1)c1ccccn1 | - | - | - | - | . | -
N#Cc1nc(-c2ccccc2F)oc1NCc1ccccc1 | - | - | - | - | 40µM | -
N#Cc1c(-c2ccco2)cc(C2CC2)nc1N | - | - | 32µM | - | 14µM | -
CCN1CCN(c2ncnc3c2c(-c2ccccc2)cn3-c2ccc(F)cc2)CC1 | - | - | 40µM | - | ? | -
CCC(=O)Nc1ccc(S(=O)(=O)Nc2cccc(C)c2)cc1OC | - | - | - | - | ? | -
Cc1cn(C)c(CC(=O)NCc2ccc(F)cc2)c1C(=O)O | . | - | . | . | - | .
O=[N+]([O-])c1ccc(N=Nc2c(O)[nH]c3ccc(F)cc23)cc1 | - | - | - | - | 40µM | -
CN(C)C(=S)NC(=NCc1ccc([N+](=O)[O-])cc1)c1ccccc1 | - | - | - | - | 71µM | -
CCn1cc(C(=O)Nc2cccc(Cl)c2)c2cc(OC)c(OC)cc2c1=O | . | - | . | . | - | .
COc1ccc(OC)c(-c2ccc(C(=O)O)o2)c1 | . | - | - | . | ? | .
COc1ccc2c(c1)CC(C(=O)Nc1ccc(Br)c(C)c1)CO2 (stereo not drawn) | . | - | . | . | - | .
CCc1ccc(NCc2cc3cc4c(cc3n(CC(=O)Nc3ccc(C)cc3)c2=O)OCO4)cc1 | . | - | . | . | ? | .
O=C(NCCSc1c[nH]c2ccccc12)c1ccc(Br)o1 | - | - | - | - | 79.4µM | -
NCCC[C@@H](CC(=O)N[C@@H]1CCCC[C@H]1C(=O)N[C@H](CC(=O)N[C@@H](CCC(=O)O)CC(=O)O)Cc1c[nH]c2ccccc12)NC(=O)C[C@H](CO)NC(=O)[C@@H]1CCCC[C@H]1N | . | - | - | . | . | .
Cc1cccc(Nc2c(-c3cccs3)nc3nc(C)cc(C)n23)c1 | . | - | . | . | - | .
CC1(C)CC(=O)c2c(oc3cc4c(cc23)OCO4)C1 | . | . | - | . | . | .
COc1ccc(-c2noc(CCC(=O)NCCc3ccccc3)n2)cc1 | - | - | - | - | - | -
